This is a sample that favours compounds with a hit; in the whole collection about 7.4% have one here.
FLuc inh: Firefly luciferase inhibition profiling of diverse chemical library using quantitative high-throughput screening; 76,000 compounds, 2.5% hits; Luciferin 4-monooxygenase (Photinus pyralis), P08659; Potency, µM (top dose mostly 115 µM), usual class: inhibitors; purified P. pyralis luciferase, luminescence, biochemical; note: nearly all actives have a fitted effect of over 65% in size
Target sequence (P08659 whole entry, looked up): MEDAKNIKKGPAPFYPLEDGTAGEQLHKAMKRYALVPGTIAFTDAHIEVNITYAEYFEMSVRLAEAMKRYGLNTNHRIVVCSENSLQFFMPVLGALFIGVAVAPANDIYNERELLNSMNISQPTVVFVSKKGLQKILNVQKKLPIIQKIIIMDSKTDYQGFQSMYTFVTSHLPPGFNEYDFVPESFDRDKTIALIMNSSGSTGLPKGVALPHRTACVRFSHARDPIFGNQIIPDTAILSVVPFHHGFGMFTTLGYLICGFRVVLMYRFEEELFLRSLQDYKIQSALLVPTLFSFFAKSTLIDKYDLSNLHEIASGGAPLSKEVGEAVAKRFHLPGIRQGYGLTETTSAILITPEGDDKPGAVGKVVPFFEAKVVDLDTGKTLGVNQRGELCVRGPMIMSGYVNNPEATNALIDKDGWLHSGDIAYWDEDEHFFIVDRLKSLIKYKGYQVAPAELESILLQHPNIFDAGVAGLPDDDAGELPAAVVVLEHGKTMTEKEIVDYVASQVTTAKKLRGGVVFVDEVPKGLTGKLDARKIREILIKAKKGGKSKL
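Luminescence read by CCD imager after adding enzyme (10nM final) to wells holding compound, titrated in qHTS. Substrates 10uM each D-luciferin and ATP; buffer 50mM Tris acetate pH 7.5, 10mM Mg acetate, Tween-20, BSA.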
HEK cytotox: Cytotoxic Profiling in HEK 293 Cell Line of Diverse Libraries Using Quantitative High-Throughput Screening; Potency, µM (highest dose often 115 µM), for inactives: at the highest dose activity change, negative = cytotoxicity, most hits filed as inhibitors; HEK 293 viability, ATP luminescence (CellTiter-Glo), 48-72 h; 94,000 compounds, 6.6% hits; note: nearly all actives have a fitted effect of over 60% in size
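HEK 293 cells at 250 cells/well were exposed to compounds by pintool transfer for 48 or 72 hr at 37 degree Celsius, 5% CO2. Viability was read as ATP-coupled luminescence with CellTiter-Glo after 10 min at room temperature.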
SNCA expr inh: Primary qHTS assay for inhibitors of alpha-synuclein gene (SNCA) expression; HEK-293 SNCA-luciferase knock-in, luminescence, 24 h; Potency, µM (doses to about 57.2 µM), for inactives: at the highest dose activity change, negative = inhibition, most hits filed as inhibitors; 140,000 compounds, 0.17% hits;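 note: plate controls were DMSO cells for no effect and cell-free wells for full effect; nearly all actives have a fitted effect of over 45% in size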
3T3 cytotox: Cytotoxic Profiling in NIH 3T3 Cell Line of Diverse Libraries Using Quantitative High-Throughput Screening; AID 1345082, 2018; 94,000 compounds, 4.3% hits; NIH 3T3 viability, CellTiter-Glo ATP luminescence, 48-72 h; Potency, µM (doses to about 96.7 µM), inactives show at the highest dose activity change, negative = cytotoxicity, hits mostly inhibitors; note: nearly all actives have a fitted effect of over 55% in size
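Luminescent ATP readout (CellTiter-Glo, 10 min RT) after 48 or 72 hr compound exposure of NIH 3T3 cells seeded at 400 cells/well in 1536-well format; quantitative HTS.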
NPR1 antag: Natriuretic polypeptide receptor (hNpr1) antagonism - Primary qHTS. Atrial natriuretic peptide receptor 1 (Homo sapiens), P16066. HEK293 hNpr1 GloSensor cGMP, ANP-stimulated luminescence. Potency, µM (series often up to 46.3 µM), for the others: top-dose activity change, negative = inhibition, usual class: inhibitors. 76,000 compounds, 1.6% hits. AID 1347048, 2019; calls by dose curve; note: nearly all actives have a fitted effect of over 60% in size
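Compound pre-incubated 30 min at room temperature on GloSensor-loaded HEK293 cells stably carrying hNpr1 and the pGS-40F cGMP biosensor. Stimulation uses hNppA at 0.1 nM final; luminescence is taken at baseline and 20 min post-agonist.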
SNCA viab count: GF-AFC viability counterscreen for inhibitors of alpha-synuclein gene (SNCA) expression; Potency, µM (titrated, usually from 57.1 µM), for the others: at the top dose activity change, negative = cytotoxicity, hits mostly cytotoxic; HEK-293-SNCA-luc viability, GF-AFC fluorescence, 24 h; AID 1671193, 2021; 150,000 compounds, 0.12% hits;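 note: 0% = DMSO-treated cells and -100% = medium-only wells without cells; nearly all actives have a fitted effect of over 30% in size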
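Cytotoxicity counterscreen: after 24 h compound treatment of genome-edited SNCA-luciferase HEK-293 cells, live-cell protease substrate GF-AFC read by fluorescence after 30 min; activity scaled between DMSO (0%) and medium-only (-100%), curves Hill-fitted.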
Starred values were filed as active, the others as inactive; i = inactive; u = inconclusive; x = not tested or not shown; [ ] = remark or other dose. Unless noted, calls come from the whole dose curve; as a rule, active = well fitted curve in the direction sought with a large enough effect; inconclusive = small, poorly fitted or top-dose-only effect, or another doubt; inactive = no such curve, though single readings can be large; an effect the other way counts as inactive or inconclusive. Unless noted, % is set by controls: 0 for no effect and ±100 for the full control effect; potency is the fitted concentration of half-maximal effect.

SMILES	FLuc inh	HEK cytotox	SNCA expr inh	3T3 cytotox	NPR1 antag	SNCA viab count
COCCN1C(=O)c2ccccc2C(C(=O)Nc2nc3ccccc3[nH]2)C12CCCCC2 (stereo not given)	i	79µM*	-1%	u	-15%	-9%
CCN(C(=O)CN1C(=O)C(c2ccccc2)=NC12CCCCC2)c1cccc(C)c1	i	40µM*	-31%	u	-6%	-2%[12.5 µM]
O=C(c1ccc(C(F)(F)F)cc1)N1CCC2(C1)C(=O)N(Cc1ccccc1)c1ccccc12 (stereo not given)	i	22µM*	-15%	25µM*	u	3%
COc1cccc(CNC(=O)[C@@H]2CCCN2C(=O)c2cccc(-c3ccccc3OC)c2)c1	x	u	-7%	u	x	-3%[12.5 µM]
NC(=O)Cc1c[nH]c2ncc(-c3cccc(OC(F)(F)F)c3)cc12	i	u	-25%[87.6 µM]	u	-11%[70.6 µM]	-16%[87.6 µM]
Cc1ccc(C2Cn3nnc(C(=O)N4CCC(C(=O)NC(C)c5ccccc5)CC4)c3CO2)cc1 (stereo not given)	u	-30%	63%	-10%	3%	11%
c1ccc2sc(N3CCCN(Cc4cc5n(n4)CCNC5)CC3)nc2c1	u	35µM*	132%	u	3%	-3%
CCCNc1cc(N2CCC(CCC(=O)NCc3cccc(OC)c3)CC2)ncn1	u	-15%	2.2µM*	-1%	-20%	2%
O=C(Cn1cccc1-c1nc(-c2ccc3c(c2)OCO3)no1)Nc1ccc2c(c1)OCCO2	i	u	41%	i	-7%	-8%
COCC(C)NC(=O)c1csc2nc(-c3cccc(C(F)(F)F)c3)cn12 (stereo not given)	i	u	6%	u	-2%	0%
O=C(C1CCCN1c1nccc(Nc2ccccc2F)n1)N1CCOCC1 (stereo not given)	x	5%	u	-14%	x	-28%[12.5 µM]
COc1ccccc1Nc1ccnc(N2CCCC(C(=O)NC(C)C)C2)n1 (stereo not given)	x	u	23%	45µM*	x	4%[12.5 µM]
COc1ccc(C(=O)N2CCC3(CC(C(C)C)=NO3)C2)cc1 (stereo not given)	x	1%	-11%	0%	x	-21%
COc1ccc(C(=O)N2C[C@H](C(N)=O)[C@H]3c4ccccc4N(C)C(=O)[C@]32C)cc1OC	x	u	21%[25.6 µM]	u	x	-13%[23.9 µM]
O=C(C1CCCN1C(=O)C1CCCC1)N1CCC(N2CCOCC2=O)CC1 (stereo not given)	x	4%	u	-3%	x	-6%
COc1ccc(CN2CCc3nc(C(=O)Nc4cccnc4)oc3CC2)cc1OC	i	u	-6%[87.6 µM]	u	-17%[70.6 µM]	6%[87.6 µM]
COCC(=O)N1CCN2C(=O)c3cc(-c4cccc(C(F)(F)F)c4)ccc3NC(=O)[C@H]2C1	i	u	4%	-25%	2%	8%
COC(=O)CNC(=O)C1CCCCN1Cc1ccc(-c2cccs2)cc1 (stereo not given)	x	u	0%	u	x	3%[12.5 µM]
COc1ccc(CCC(=O)N2CCC3(CC2)CC(Cc2nc(-c4cccnc4)no2)CCO3)cc1 (stereo not given)	i	u	-17%	u	u	-2%
CCCCN(C)C(=O)c1csc(N2CCN(c3ccccc3)CC2)n1	i	35µM*	-13%	u	u	-17%
CC(C)(C)c1ccc(-n2ncc3c2CCCC3NC(=O)c2c[nH]c(=O)[nH]c2=O)cc1 (stereo not given)	u	32µM*	3%	u	8.9µM*	-17%
COc1ccc(Nc2ccnc(N3CCN(C(=O)Nc4ccc(Cl)cc4)CC3)n2)cc1	x	u	u	-22%	x	u
O=C(O)CCn1ncc2cc(OCC3CCN(c4ncc(F)cn4)CC3)ccc21	u	-10%[172 µM]	u	u	0%[70.6 µM]	7%[87.6 µM]
O=C(c1ccc2oc(-c3ccncc3)nc2c1)N1CCCCC1	x	40µM*	16%	u	x	2%
COC(=O)N[C@H]1[C@H](OC(=O)c2ccccc2)[C@@H]2O[C@H]1c1ccccc12	x	u	40%[25.6 µM]	u	x	20%[23.9 µM]
SMILES	FLuc inh	HEK cytotox	SNCA expr inh	3T3 cytotox	NPR1 antag	SNCA viab count
CC1=C[C@@H](CNS(=O)(=O)c2ccc(Cl)cc2)[C@H](C(C)C)C[C@H]1CC(=O)N1CCOCC1	i	u	u	32µM*	u	u
COc1ccccc1Nc1ccnc(N2CCC(N[S+](=O)([O-])c3ccc(C)cc3)CC2)n1	x	32µM*	8%	u	x	2%[12.5 µM]
Cc1ccc(CNc2ncnc3c2nc2n3CCCC2)cc1	x	x	3%	x	x	-5%
CC(C)c1ccc(CN2CCC3(CC2)COCCN3C(=O)OCc2ccccc2)cc1	i	50µM*	1%[87.6 µM]	35µM*	u	u
Cc1nn2c(c1-c1cccnc1N1CCOCC1)N(CCCc1ccccc1)CCC2	i	50µM*	u	u	u	-23%[87.6 µM]
O=C1COc2ccc(Oc3ccccc3)nc2CN1CCOc1ccccc1	i	100µM*	-37%[87.6 µM]	u	u	-15%[87.6 µM]
COc1ccc(CN2C(=O)COC[C@H]2C(=O)Nc2ccc(OC)c(C(F)(F)F)c2)cc1	i	45µM*	-22%	u	u	-2%

Assay outcomes deposited in PubChem by National Center for Advancing Translational Sciences (NCATS).
